Source: PubChem
The list is a sample of the results.
aSyn UTR act: Activators via SNCA 5'UTR binding, MLPCN; alpha-synuclein 5'UTR reporter, activators screen; activity score, % (tested at 7.5 µM), hits read low; hit rate 7.1% among 300,000; AID 1814, 2009; in the data active means activity score below about -60%
Numbers stand for hits; 0 = inactive.

SMILES	aSyn UTR act
COc1ccc(/C=C2\CCC(C3CCCC3)C2=O)cc1 (centres undefined)	-179.1
Nc1c(-c2cccc([N+](=O)[O-])c2)nc2ccccn12	-83
Cc1cc(C)nc(Nc2nc3ccccc3o2)n1	-70
CCCNC(=O)c1ccc(N2CCC3(CC2)CC(c2ccccc2)=NO3)c(NC(=O)c2ccccc2)c1	0
O=C(CCc1ccccc1)Nc1ccc(Cl)cn1	-314
O=C(Nc1cnc2ccccn2c1=O)c1ccc(Cl)cc1	-139
COC(=O)c1ccc(Nc2cc(C)nc3ccccc23)cc1	0
CCCOc1ccc(-c2csc3nc[nH]c(=O)c23)cc1	-159.3
Cc1ccccc1OCCCCn1cnc2ccccc21	-83
Cc1ccc(NC(=O)C2C3C=CC4(CN(Cc5cccnc5)C(=O)C24)O3)cc1 (centres undefined)	-80
CCOc1ccc(NC(=O)c2ccc(F)cc2F)cc1	-103
O=C(Nc1nccs1)c1ccc(-c2ccc(Cl)cc2Cl)o1	-149
NC1=NC(=O)/C(=C\C=C\c2ccccc2)S1	-73.3
Cc1cc(NCC2CCCCC2)nc2ccccc12	-69
N/C(=N\OC(=O)c1cccc(Cl)c1)c1ccncc1	-87
COC(=O)c1cn(C(=O)c2ccc(OC)cc2)c2ccccc12	-147
CCCN(CCC)CCNC(=O)c1cc2c(-c3ccccc3F)nn(C)c2s1	-62
CCOc1ccc2cc(C#N)c(SCC(=O)N3CCOCC3)nc2c1	-94.2
CCOC(=O)c1c(C)[nH]c(C(=O)NCc2ccccn2)c1C	-158.9
Cc1cc(/C(N)=N/OC(=O)Nc2ccc(Cl)cc2)no1	-92
COc1cc(NC(=O)c2ccccc2Cl)ccc1NC(=O)c1cccs1	-143.0
COc1ccc(-c2nn(-c3ccccc3)cc2/C=N/NC(=O)c2ccc(Br)o2)cc1	-98
Cc1cc(NC(=O)c2ccc(-c3ccccc3F)o2)no1	-124.8
COC(=O)Nc1nc2c(s1)CCCC2	-87
CC(C)NC(=S)NC(=O)/C=C/c1ccc(F)cc1	-64
SMILES	aSyn UTR act
O=C(/C=C/c1ccccc1Cl)c1ccc[nH]1	-343
COc1ccc(NC(=O)CCn2cc(C)c3ccccc32)cc1	-75.7
O=C(Nc1nccs1)c1ccc(Br)s1	-153
COc1ccc(-n2ncc3c(N4CCC(C(N)=O)CC4)ncnc32)cc1	-124.1
COc1ccc(NC(=O)c2ccc3c(c2)OCCO3)cc1OC	-103.9
COC(=O)c1ccc(NC(=O)C(=O)c2cccn2C)cc1	-109
O=[N+]([O-])c1cc(Cl)ccc1-c1nc(-c2ccccc2)no1	-181
Cc1ccc2nc(-c3ccc(N4C(=NC(=O)CCC(=O)O)SC5CS(=O)(=O)CC54)cc3)sc2c1 (centres undefined)	-92
CC1(C)CNC(=O)c2sc(NC(=O)c3ccccc3)nc2C1	-154.9
COc1ccc(/C=N/NC(=S)Nc2ccccc2)cc1	-72
N#C/C(=C\c1ccc(OCc2ccc(C(=O)O)cc2)cc1)C(=O)N1CCOCC1	0
Nc1c(Cl)cc(C2=NCCn3c2c2ccc([N+](=O)[O-])cc2[n+]3[O-])cc1Cl	0
O=C(Cc1sc(Nc2ccccc2)nc1-c1ccccc1)NCc1ccccn1	-182.4
Nc1c(C(=O)Nc2ccccc2F)sc2nc(-c3ccco3)ccc12	-118
O=C(O)c1ccc(N/N=C/c2cn(Cc3ccc(F)cc3)c3ccccc23)cc1	-69
Cc1nnc2ccc(-c3ccc(NC(=O)c4ccco4)cc3)nn12	-254
Cc1ccc(-c2csc(NC(CO)c3nc4ccccc4n3CCOCCO)n2)cc1 (centres undefined)	-71
CC(=O)Oc1ccc2occ(C(=O)c3ccccc3)c2c1	-134.3
CC(=O)n1cc(N(C(=O)CCl)c2ccccc2)c2ccccc21	0
CCOc1ccc(Nc2cc(C)c3ccccc3n2)cc1	-85
COc1ccc(Nc2nc(C)c3ccccc3n2)cc1	-111
COCCCNC(=O)CCC(=O)Nc1ccc2nc(N3CCOCC3)cc(C)c2c1	-86.0
Cc1ccc(-c2cc(N)n(-c3ccc(C)cc3)n2)cc1	-124
O=C(NC(=S)NNC(=O)c1cnccn1)c1ccc(Cl)cc1	0
Brc1ccc(-c2cn3c(n2)SCC3)cc1	-179.1
SMILES	aSyn UTR act
COC(=O)/C=C/c1ccccc1S(=O)(=O)N(Cc1ccccc1)Cc1ccco1	0
CCOC(=O)Cc1csc(/N=C/c2c(O)n(-c3ccc(C)c(C)c3)c(=O)c3ccccc23)n1	0
CSc1nc(-c2ccc(Cl)cc2)nn1S(=O)(=O)c1ccccc1	-74
O=C(NCC1CCCO1)c1ccc([N+](=O)[O-])o1 (centres undefined)	-90.0
Cc1ccn2cc(-c3cccc(NS(C)(=O)=O)c3)nc2c1	-150
COc1ccc(-c2nnc(SCC(=O)Nc3ccccc3OC)o2)cc1	-145
O=C(CCl)NN1C(=O)NC2(CCCCC2)C1=O	-76
O=C(O)c1ccc(NC(=S)NC2CCCCC2)cc1	-65
COc1ccc(C(=O)/C=C/Nc2cc(C)on2)cc1	-94
Cc1ccc2cc(CCNC(=O)c3ccco3)c(=O)[nH]c2c1	-142.9
Cc1ccc(NC(=O)C(=O)C2C(=O)Nc3ccccc32)cc1 (centres undefined)	-77
CN(C)c1ccc(C(=O)/C=C/c2cccnc2)cc1	-167
COC(=O)C(C)N1C(=O)S/C(=C/c2cc(C)n(-c3ccccn3)c2C)C1=O (centres undefined)	-83.0
O=C(NC(=S)Nc1cccnc1Cl)c1ccc(F)cc1	-123.5
O=C(CSc1ncccn1)NCc1cccc(Cl)c1	-65
Cc1cc(Br)ccc1-n1[nH]c(C)c(C=Nc2cccc3nsnc23)c1=O	-70
CCn1c(=O)c(C(=O)Nc2ccsc2C(=O)OC)c(O)c2ccccc21	-65.4
CCOc1ccc(NC(=O)c2cccc3ccccc23)cc1	-318
COc1ccc(CCn2c(C3CCCCC3)nc3c(c(=O)c4ccccc4n3C)c2=O)cc1	0
C=CCc1c(C)[nH]c2ccc(C)cc2c1=O	-86
COc1cccc(CNc2ncc(Br)cc2Br)c1O	-125
CC(=O)c1cnc(Nc2cccc(Cl)c2Cl)s1	-92
CCCn1c(O)c(N=Nc2ccc3ccccc3n2)c2ccccc21	-176.6
COc1cc2c(cc1OC)CN(C(=O)c1cc3ccccc3oc1=O)CC2	-98.8
COc1cccc(NC(=O)CSc2nnc(-c3ccc(C)cc3)o2)c1	-114
SMILES	aSyn UTR act
COC(=O)c1ccc(N=NN2CCCCC2)cc1	-101.7
O=C1C(Cl)=C(NCC2CCCO2)C(=O)N1CCc1ccccc1 (centres undefined)	-183
CCOC(=O)c1sc2nc3c(cc2c1N)C(=O)CC(C)(C)C3	-126
CCOC(=O)CSc1nc2cc(C)ccc2cc1C#N	-150.0
CCN(c1ccccc1)c1ncnc2c1cnn2-c1ccccc1	-150
O=C(Nc1ccon1)c1ccc(OC2CCCC2)cc1	-102
O=C(Nc1nnc(-c2cccs2)s1)C1CC1	-89
CCN(CC)C(=O)Cn1cc(S(=O)(=O)CC(=O)Nc2ccc3c(c2)OCCO3)c2ccccc21	-82
O=C(CC1CCCC1)Nc1ccc(Br)cc1	-137.7
CN(Cc1cnc2nc(N)nc(N)c2n1)c1ccc(C(=O)N[C@@H](CCC(=O)O)C(=O)O)cc1	0
CCN(CC)c1ccc(/C=N/Nc2nc(C)cc(=O)[nH]2)c(O)c1	0
CCc1ccc(-c2cn3nc(C)c(C)nc3n2)cc1	0
COCCNC(=O)c1sc2nc(-c3ccccc3)cn2c1C	-76.6
